Compound activity from PubChem BioAssay.
An excerpt weighted towards active compounds, which were near 3.6% of everything screened.
Giardia FBPA inh: blocks Giardia fructose-bisphosphate aldolase activity; A8B2U2; purified Giardia FBPA; Potency, µM (top dose mostly 59.6 µM), inactives show at the top dose activity, negative = inhibition, usual class: inhibitors; actives 0.71% (n = 290,000); AID 2451; note: nearly all actives have a fitted effect of over 55% in size
Target sequence (A8B2U2 whole entry, looked up): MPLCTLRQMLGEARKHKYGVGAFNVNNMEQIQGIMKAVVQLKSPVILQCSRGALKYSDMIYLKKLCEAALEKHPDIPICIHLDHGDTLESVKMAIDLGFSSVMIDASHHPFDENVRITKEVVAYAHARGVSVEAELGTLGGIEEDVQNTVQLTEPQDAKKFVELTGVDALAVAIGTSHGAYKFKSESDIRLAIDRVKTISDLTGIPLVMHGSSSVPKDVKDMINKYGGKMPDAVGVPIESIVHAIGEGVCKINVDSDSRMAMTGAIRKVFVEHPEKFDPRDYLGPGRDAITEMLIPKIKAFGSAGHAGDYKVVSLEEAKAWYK
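Giardia FBPA (40 nM reagent) was preincubated 10 min at RT with compound (up to 57.5 uM final), then substrate plus GAPDH/TPI/NAD/arsenate coupling system with diaphorase/resazurin was added; resorufin fluorescence (525/598 nm) was read after 20 min.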
Sm TGR block: blocks Schistosoma mansoni thioredoxin glutathione reductase. Potency, µM (titrated, usually from 114 µM), without a hit: at the top dose activity change, negative = inhibition, usual class: inhibitors. AID 485364. actives 3% (n = 360,000). Q962Y6. purified TGR, DTNB reduction, TNB absorbance 405 nm; note: nearly all actives have a fitted effect of over 60% in size
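First, TGR (20 nM dispensed) and NADPH were mixed with compound. Second, a 15 min room-temperature incubation followed. Third, further NADPH and then DTNB were added to start the reaction. Finally, TNB absorbance was monitored kinetically.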
AmpC inh detg: AmpC beta-lactamase inhibition with detergent present | P00811 | actives 0.041% (n = 370,000) | Potency, µM (highest dose often 114 µM), without a hit: top-dose activity change, negative = inhibition, hits mostly inhibitors | AmpC hydrolysis of nitrocefin, absorbance 480 nm, 0.01% Triton;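 note: 0% = no-compound wells and -100% = no-enzyme wells; nearly all actives have a fitted effect of over 25% in size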
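AmpC (5.3 nM in the dispensed reagent) in 20 mM phosphate pH 7.0 with 0.01% (detergent screen) or 0.0001% Triton X-100 was preincubated with compounds for 15 min at room temperature. Nitrocefin was then added from an 800 uM solution, and hydrolysis was followed at 480 nm.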
AmpC no deterg: inhibitors of E. coli AmpC beta-lactamase without detergent; P00811; AmpC nitrocefin hydrolysis, absorbance 480 nm, 0.0001% Triton; Potency, µM (titrated, usually from 57.1 µM), for inactives: at the highest dose activity change, negative = inhibition, usual class: inhibitors; actives 0.52% (n = 330,000); AID 485341;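 note: plate controls were no compound for no effect and no enzyme for full effect; nearly all actives have a fitted effect of over 20% in size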
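20 mM phosphate pH 7.0 + 0.01% (detergent screen) or 0.0001% Triton X-100; 5.3 nM AmpC reagent; cpd preinc 15 min RT; nitrocefin (800 uM stock) to start; A480 q20 s × 4 min; Activity was normalised to no-enzyme and no-compound control wells.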
Numbers without * were called inactive; u = inconclusive; x = no result given; [ ] = remark or other dose. Calls come from the whole dose curve; as a rule, active = well fitted curve in the direction sought with a large enough effect; inconclusive = small, poorly fitted or top-dose-only effect, or another doubt; inactive = no such curve, though single readings can be large; an effect the other way counts as inactive or inconclusive. Unless noted, % is set by controls: 0 for no effect and ±100 for the full control effect; potency is the fitted concentration of half-maximal effect.

SMILES	Giardia FBPA inh	Sm TGR block	AmpC inh detg	AmpC no deterg
COc1ccc(N2CCN(C(=O)c3ccc4c(c3)NC(=O)C(CSCc3c(F)cccc3Cl)N4)CC2)cc1 (configuration not stated)	-9%	56µM*	u	-16%
CSCCC(NC(=O)c1cccc([N+](=O)[O-])c1)c1nc2ccccc2[nH]1 (configuration not stated)	-1%	-6%	-3%	20µM*
Nc1nnnn1CC(=O)N/N=C/C=C/c1ccccc1	1%	8%	0%	-25%
CN(C)c1ccc(-c2cncnc2NCc2ccccc2)cc1	1%	x	x	x
COc1cccc2cc(C(=O)CS(=O)(=O)c3ccc(Cl)cc3)c(=O)oc12	x	u	4%	16µM*
CC(C(=O)NC1C(=O)N2C(C(=O)O)=C(CSc3nnnn3C)CSC12)n1cc(Br)cn1 (configuration not stated)	u	0.56µM*	8%	-21%
Cc1ccc(C(=O)N/N=C\c2ccc(Br)o2)o1	2%	4%	1%	-13%
CC1OC23CCCCC2C(C#N)(C(=N)O3)C1(C#N)C#N (configuration not stated)	0%	u	u	-12%
COc1ccc(-c2nc(CS(=O)CC(=O)NC3CCCCC3)c(C)o2)cc1 (configuration not stated)	x	u	-1%	64%
CCOc1ccc(CCNC(=O)CS(=O)Cc2nc(-c3ccc(C)cc3)oc2C)cc1 (configuration not stated)	x	22µM*	-4%	129%
COc1cccc(N/N=C/c2cccc(Br)c2O)c1	-10%	35µM*	-1%	u
Cn1nc(N2CCN(S(=O)(=O)c3ccccc3)CC2)c(=O)n(C)c1=O	x	-32%	u	-15%
CS(=O)(=O)N1CCC(C(=O)NCc2ccc(F)cc2)CC1	5%	18%	2%	-10%
Cc1csc(NC(=O)c2cccnc2)n1	-5%	-5%	-4%	-24%
COc1cc(C(=O)OCC(=O)c2c(N)n(C)c(=O)n(C)c2=O)ccc1OCCC(C)C	1%	7%	-11%	10%[11.4 µM]
CCCNC(=O)c1nnsc1S(=O)c1ccc(Cl)cc1 (configuration not stated)	-23%	0.32µM*	-15%	-45%
Cc1cccc(N2CCN(CCNC(=O)Nc3ccc(Cl)cc3)CC2)c1C	x	-4%	6%	x
N#Cc1ccc(/C=C/C(=O)c2ccccc2)cc1	-4%	8.9µM*	8%	-15%
Cc1ccc(-c2nc3c(C)cccn3c2Nc2ccccc2C)s1	x	8.9µM*	12%	x
Cc1ccc(S(=O)(=O)c2nc(-c3ccc(Cl)cc3)oc2N2CCCCCC2)cc1	x	40µM*	-2%	x
O=C(NNC(=O)c1cc(-c2ccncc2)nc2ccccc12)c1ccccc1O	x	-7%	-18%	-42%
O=c1cc(CO)occ1OCc1cccc(C(F)(F)F)c1	4%	1%	-3%	-1%
CN1CCN(C2CCN(Cc3ccc(O)c4ncccc34)CC2)CC1	x	1.6µM*	u	-11%
O=C1CS/C(=N/N=C2C3CC4CC(C3)CC2C4)N1	10%	5%	-12%	-10%
COc1ccc(OC)c([C@@H]2Nc3ccc(C(=O)O)cc3[C@@H]3C=CC[C@@H]32)c1	x	u	10%	x
SMILES	Giardia FBPA inh	Sm TGR block	AmpC inh detg	AmpC no deterg
Cc1ccc(-n2c(O)c(/C=N/c3ncn[nH]3)c3ccccc3c2=O)cc1	0%	-15%	-7%	-16%
CC(CNc1nc2ccc(Cl)cc2n2cnnc12)c1ccccc1 (configuration not stated)	3%	-7%	2%	-10%
COc1ccc(NS(=O)(=O)c2ccc3nc(COc4ccc5ccccc5c4)[nH]c3c2)cc1	-10%	-10%	-6%	-25%
CC(C)(C)c1cc(NC(=O)CCl)n(-c2ccccc2)n1	-15%	13µM*	3%	-12%
COc1cc(-c2noc(-c3ccc(N4CCN(C)CC4)c([N+](=O)[O-])c3)n2)cc(OC)c1OC	x	-33%	23%	x
CN1CCN(C(=O)C2=C[C@@H](c3ccccc3)C[C@@H](OCc3ccc(CO)cc3)O2)CC1	-1%	40µM*	8%	55%
CSc1nc(N2CCN(CCO)CC2)c2sc3nc(-c4ccco4)c4c(c3c2n1)CCC4	16%	-35%	-11%	34%
COc1ccc(-n2cccc2/C=C/[N+](=O)[O-])cc1	-21%	25µM*	-12%	-16%
Cc1ccn2c(=O)cc(CSc3nnc(NC(=O)c4ccccc4Cl)s3)nc2c1	x	-2%	0%	x
Cc1cccc(N/N=C/c2ccc(C)s2)c1	-2%	-14%	2%	-40%
CC(C)(C)c1cc(CNC2CS(=O)(=O)C[C@@H]2O)cc(C(C)(C)C)c1O (some centres not stated)	-12%	1.6µM*	-5%	12%
CC1(C)CC(=O)C(C=NCCN2CCN(C(=O)CCl)CC2)=C(O)C1	0%	18µM*	0%	-1%
Cc1oc(-c2cc(F)ccc2F)nc1CN1CCN(C)C(=O)[C@@H]1C	6%	-23%	-1%	21%
O=C(COC(=O)Cc1cccc(F)c1)NC(=O)NC1CCCCC1	x	-3%	u	-12%
Cc1nn(C(=O)c2cccc(Cl)c2)c(C)c1S(=O)(=O)N1CCOCC1	x	20µM*	u	x
Cc1c(NC(=S)NC(=O)c2ccc(-c3ccc(Cl)cc3)o2)cccc1C(=O)O	-5%	13µM*	13%	-33%
O=C(Cn1nc(-c2ccco2)ccc1=O)Nc1ccc(Cl)c(Cl)c1	1%	7.1µM*	-7%	-9%
O=C(N/N=C/C(Br)=C/c1ccccc1)c1cccnc1	0%	-11%	2%	-16%
O=C(O)CCc1ccc(-c2ccccc2)n1CC(=O)O	10%	35µM*	u	-30%
COc1cccc(C(=O)Nc2cccc(C(=O)NC3=NN(c4c(Cl)cc(Cl)cc4Cl)C(=O)C3)c2)c1	22%	-2%	-13%	18µM*
COc1cc(OC)c(C2Nc3cccc4cccc(c34)N2)c(OC)c1	-19%	u	-6%	70%
CCC(C)(C)n1nnnc1C(c1ccc2ncccc2c1)N1CCN(c2ccc(O)cc2)CC1 (configuration not stated)	u	50µM*	5%	17%
CC1CC2C3CCC4=CC(=O)C=C[C@@]4(C)[C@]3(F)C(O)C[C@]2(C)[C@]1(O)C(=O)COP(=O)(O)O (some centres not stated)	-1%	x	x	x
CCOc1ccc(C2N3CC4(C(C)C)CN2CC(C(C)C)(C3)C4=O)cc1OC (configuration not stated)	x	9%	17%	x
O=C(Nc1ccc2oc(=O)ccc2c1)c1ccc(-c2cccc([N+](=O)[O-])c2)o1	18%	50µM*	2%	-36%
